Entries with a potency or affinity are not part of this list. Inconclusive results are not listed. Activity calls are given as the source filed them. How the calls were made is not given here.

This assay is described as follows: viability loss in Vero cells – cell-based, purified and synthesized samples, set 8, cytotoxicity control for M. tuberculosis inhibitor project (AID 602431). As to conditions: series mostly up to 100 µM.
Regarding `CC(C)CCNC(=O)CSc1nc2c(c(=O)[nH]1)CCCC2`, the outcome was inactive. The entry for `O=C(CSc1nc2c(c(=O)[nH]1)CCCC2)NC1CCCCC1` is “inactive”; for `O=C(CSc1nc2ccccc2c(=O)[nH]1)NC1CCOCC1` it is “inactive”. The entry for `CC(C)CCNC(=O)CSc1nc2c(c(=O)[nH]1)CCCCC2` is “inactive”; for `COCCNC(=O)CSc1nc2ccccc2c(=O)[nH]1` it is “inactive”. The entry for `COC(=O)C(Cc1ccccc1)NC(=O)CSc1nc2ccccc2c(=O)[nH]1` (configuration not stated) is “inactive”. As to `O=C(c1ccc(CNc2c(N3CCOCC3)c(=O)c2=O)cc1)N1CCN(c2ccccc2)CC1`, the molecule was called inactive. As to `O=C(NCc1ccc(C(=O)N2CCN(c3ccccc3)CC2)cc1)NC1CCCCC1`, the molecule was called inactive. The entry for `O=C(CSc1nc2c(c(=O)[nH]1)CCC2)NC1CCCCC1` is “inactive”; for `O=C(c1ccc(CNc2c(N3CCCC3)c(=O)c2=O)cc1)N1CCN(c2ccccc2)CC1` it is “inactive”. In the case of `O=C(c1ccc(CNc2c(N3CCOCC3)c(=O)c2=O)cc1)N1CCC(c2ccccc2)CC1`, the outcome was inactive.

Turning to `CC(C)CCNC(=O)CSc1nc2ccccc2c(=O)[nH]1`, the call was inactive.

These data come from PubChem BioAssay AID602431 (Southern Research Specialized Biocontainment Screening …, 2012).
